Records with an inconclusive call do not appear. Entries that show only a call come without a potency. Active and inactive are the calls of the source. Calls follow the shape of the full dose curve.
assay: qHTS assay for small molecules that induce genotoxicity in human embryonic kidney cells expressing luciferase-tagged ATAD5 - cell viability (AID 651634); settings: HEK293T ATAD5-luc cells viability, CellTiter-Fluor, 15.5 h; series mostly up to 83.3 µM; also: nearly all actives have a fitted effect of over 25% in size
Source text: National Center for Advancing Translational Sciences [NCATS]
NIH Chemical Genomics Center [NCGC]
U.S. Environmental Protection Agency [EPA]
National Institutes of Environmental Health Sciences [NIEHS]
National Toxicology Program [NTP]
U.S. Food and Drug Administration [FDA]
Enhanced Level of Genome Instability Gene 1 (ELG1; human ATAD5) protein levels increase in response to various types of DNA damage. Using a luciferase reporter-gene tagged with ElG1, a cell-based assay [developed by Kyungjae Myung, NHGRI, NIH] was used to measure the induction of ATAD5 in human embryonic kidney cells (HEK293T). So, increase in luciferase activity can be used to identify the compounds that cause genetic stress. In addition to genotoxicity, these cells were also used to test for cytotoxicity by measuring the protease activity within live cells.
Tox21 Assay Protocol Summary:
For cytotoxicity screening, 2,000 cells in 5 uL/well were dispensed into white, solid-bottom 1536-well plates using a Multidrop Combi (Thermo Scientific) dispenser. Following transfer of 23 nL compound or DMSO vehicle by a pin tool, the plates were incubated 15.5 hr at 37C and 5% CO2. 1 ul CellTiter-Fluor reagent (Promega, Madison, WI) was then added to each plate and following 30 min incubation at 37C, fluorescence intensity was quantified on a ViewLux CCD-based plate reader.
Potency is read from the fitted curve at half-maximal effect.

Q: For Nc1cc([N+](=O)[O-])ccc1O, which Potency is on record?
A: The Potency was 24.3 µM (active).

Q: For CC1=CCC2CC1C2(C)C (stereo not given), which Potency is on record?
A: Its Potency is “inactive”.

Q: For CCCCCC1=CCCC1=O, which Potency is on record?
A: Its Potency is “inactive”.

Q: Which Potency does the source give for C[C@H]1C[C@@H]2[C@H]([C@@H](O)C[C@@]3(C)[C@H]2CC[C@]3(O)C(=O)CO)[C@@]2(C)C=CC(=O)C=C12 here?
A: The Potency was “inactive”.

Q: With O=C(O)c1ccccc1C(c1ccc(O)cc1)c1ccc(O)cc1 as the compound, how does the Potency read?
A: The Potency was “inactive”.

Q: Which Potency does the source give for O=S1(=O)CC=CC1 here?
A: Its Potency is “inactive”.

Q: Which Potency does the source give for CN(C)CCC(c1ccc(Cl)cc1)c1ccccn1 (stereo not given) here?
A: Its Potency is “inactive”.

Q: Which Potency does the source give for C[C@H]1C[C@H]2[C@@H]3CCC4=CC(=O)C=C[C@]4(C)[C@@]3(F)[C@@H](O)C[C@]2(C)[C@@]1(O)C(=O)CO here?
A: The Potency was “inactive”.

Q: Which Potency does the source give for O=c1[nH]nnc2ccccc12 here?
A: Its Potency is “inactive”.

Q: With CCC(O)OCCCOC (stereo not given) as the compound, how does the Potency read?
A: The Potency was “inactive”.

Q: Which Potency does the source give for OCC(CO)(CBr)CBr here?
A: Its Potency is “inactive”.

Q: For c1ccc(OCCOc2ccccc2)cc1, which Potency is on record?
A: The Potency was “inactive”.

Q: Which Potency does the source give for CC(O)COCC(C)O (stereo not given) here?
A: Its Potency is “inactive”.

Q: With CC(C)(C)[C@@H](O)[C@@H](Cc1ccc(Cl)cc1)n1cncn1 as the compound, how does the Potency read?
A: The Potency was “inactive”.

Q: Which Potency does the source give for CCCCCOC(C)=O here?
A: The Potency was “inactive”.

Q: Which Potency does the source give for CC(C)CC(=O)CC(C)C here?
A: The Potency was “inactive”.

Q: With Cc1cc(C)c(C)cc1C as the compound, how does the Potency read?
A: Its Potency is “inactive”.

Q: For CC1=C(C)S(=O)(=O)CCS1(=O)=O, which Potency is on record?
A: Its Potency is “inactive”.

Q: Which Potency does the source give for O=C1CCC(N2C(=O)c3ccccc3C2=O)C(=O)N1 (stereo not given) here?
A: Its Potency is “inactive”.

Q: For O=[N+]([O-])c1ccc(/C=C/c2ccc([N+](=O)[O-])cc2S(=O)(=O)O)c(S(=O)(=O)O)c1, which Potency is on record?
A: Its Potency is “inactive”.

Q: For O=C(CC(C(=O)OC1CCCCC1)S(=O)(=O)O)OC1CCCCC1 (stereo not given), which Potency is on record?
A: Its Potency is “inactive”.

Q: Which Potency does the source give for CC1=CC(=O)NS(=O)(=O)O1 here?
A: Its Potency is “inactive”.

Q: With CCN(CC)c1ccc(C(=O)c2ccccc2C(=O)O)c(O)c1 as the compound, how does the Potency read?
A: The Potency was “inactive”.

Q: For CC(C)c1ccc(S(=O)(=O)O)cc1, which Potency is on record?
A: Its Potency is “inactive”.

Q: Which Potency does the source give for O=C(O)c1cc(C(=O)O)cc(S(=O)(=O)O)c1 here?
A: The Potency was “inactive”.

Q: Which Potency does the source give for CN(C)CCC(c1ccccc1)c1ccccn1 (stereo not given) here?
A: Its Potency is “inactive”.

Q: Which Potency does the source give for O=c1[nH]c(=O)n([C@H]2CCCO2)cc1F here?
A: The Potency was “inactive”.

Q: With ON=C1CCCCC1 as the compound, how does the Potency read?
A: The Potency was “inactive”.

Q: With O=C(O)c1ccc2c(c1)C(=O)OC2=O as the compound, how does the Potency read?
A: Its Potency is “inactive”.

Q: For C=CCOC(=O)c1ccccc1C(=O)OCC=C, which Potency is on record?
A: The Potency was “inactive”.

Q: With CCCCC(CC)COC(=O)CS (stereo not given) as the compound, how does the Potency read?
A: Its Potency is “inactive”.

Q: For C=C(C)C(=O)O[C@H]1C[C@@H]2CC[C@@]1(C)C2(C)C, which Potency is on record?
A: The Potency was “inactive”.

Q: With CCCCCC/C(C=O)=C\c1ccccc1 as the compound, how does the Potency read?
A: The Potency was “inactive”.

Q: With FC(F)(F)c1ccc(Cl)c(Cl)c1 as the compound, how does the Potency read?
A: The Potency was “inactive”.

Q: Which Potency does the source give for CCCCOC(=O)COc1ccc(Cl)cc1Cl here?
A: Its Potency is “inactive”.

Q: With C[Si](O[Si](C)(C)C)O[Si](C)(C)C as the compound, how does the Potency read?
A: Its Potency is “inactive”.

Q: Which Potency does the source give for COc1ccc(Nc2ccccc2)c(C)c1 here?
A: The Potency was “inactive”.

Q: For c1ccc2scnc2c1, which Potency is on record?
A: Its Potency is “inactive”.

Q: For O=C(O)CCCCCCCCCCC(=O)O, which Potency is on record?
A: Its Potency is “inactive”.

Q: For Cc1ccc2oc(=O)ccc2c1, which Potency is on record?
A: The Potency was “inactive”.
